Inconclusive results are not listed. Calls of active or inactive are those of the source. Unless noted, calls come from the whole dose curve; as a rule, active = well fitted curve in the direction sought with a large enough effect; inconclusive = small, poorly fitted or top-dose-only effect, or another doubt; inactive = no such curve, though single readings can be large; an effect the other way counts as inactive or inconclusive.

Assay [1] in a line: qHTS profiling of the MIPE4 collection as inhibitors of Plasmodium falciparum (3D7) proliferation (AID 743344; call rule not given here;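 note: scaled between DMSO vehicle wells and 0.29 µM artemisinin as full inhibition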). The following applies: P. falciparum 3D7 in erythrocytes, SYBR Green DNA fluorescence, 72 h; at 28.5 µM unless noted. A digest of the protocol: (§1)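 Erythrocytes infected with P. falciparum (0.3% parasitemia, 2.5% hematocrit) incubated with compounds 72 h at 37 C, 5% CO2. Lysis with saponin/Triton buffer containing SYBR Green I, overnight at room temperature in the dark; DNA fluorescence (485/535 nm) normalised to 0.29 uM artemisinin and DMSO.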
Background: qHTS replaces the single test concentration by a dilution series.

Assay [2] in a line: qHTS profiling of the MIPE4 collection as inhibitors of Plasmodium falciparum (DD2) proliferation (AID 743345; call rule not given here). To be noted: P. falciparum Dd2 in erythrocytes, SYBR Green DNA, 72 h; at 28.5 µM unless noted. A digest of the protocol:
as §1

Assay [3] in a line: qHTS profiling of the MIPE4 collection as inhibitors of Plasmodium falciparum (DD2) proliferation (Rep 2) (AID 743346; call rule not given here). To be noted: P. falciparum Dd2 in erythrocytes, SYBR Green DNA, 72 h; at 28.5 µM unless noted. A digest of the protocol:
as §1

Assay [4] is described as follows: qHTS profiling of the MIPE4 collection as inhibitors of Plasmodium falciparum (HB3) proliferation (AID 743347; call rule not given here;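 note: plate controls were DMSO vehicle wells for no effect and artemisinin wells for full effect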). To be noted: P. falciparum HB3 in erythrocytes, SYBR Green DNA, 72 h; at 28.5 µM unless noted. The gist of the method: as §1
The nature of assay [5]: qHTS assay to identify small molecule inhibitors of chordoma cells - UCH-2 (AID 1259356). Note: potency is the fitted concentration of half-maximal effect.
The nature of assay [6]: P-glycoprotein substrates identified in KB-8-5-11 adenocarcinoma cell line, qHTS therapeutic library screen (AID 1346987). Note: % is set by controls: 0 for no effect and ±100 for the full control effect; nearly all actives have a fitted effect of over 65% in size. A digest of the protocol: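 KB-8-5-11: colchicine-selected sub-line of KB-3-1 over-expressing P-gp; assay medium lacked colchicine. 72 h drug exposure at 37 degree C, CellTiter-Glo.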
The nature of assay [7]: qHTS profiling for inhibitors of Plasmodium falciparum (3D7) proliferation (AID 743322).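 Note: infected erythrocytes exposed to compound for 72 h before lysis; 100% = DMSO vehicle wells and 0% = 0.29 µM artemisinin.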 The following applies: P. falciparum 3D7 proliferation; at 28.7 µM (top of the series) unless noted. The gist of the method: as §1
Assay [8] can be described thus: qHTS profiling for inhibitors of Plasmodium falciparum (DD2) proliferation (AID 743323; call rule not given here). To be noted: lower = more inhibition; at 28.7 µM (top of the series) unless noted. The gist of the method:
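1536-well qHTS; infected RBCs 0.3% parasitemia/2.5% Hct final; cpd 72 h 37 C 5% CO2; lysis buffer + SYBR Green I, o/n RT dark; FI 485/535; norm. to 0.29 uM artemisinin and DMSO, plate-stack corrected.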

The nature of assay [9]: qHTS profiling for inhibitors of Plasmodium falciparum (HB3) proliferation (AID 743324).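 Note: 100% = DMSO vehicle wells and 0% = artemisinin-treated control wells.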 To be noted: Plasmodium falciparum HB3 blood-stage proliferation; at 28.7 µM (top of the series) unless noted. The gist of the method: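 P. falciparum HB3 grown in erythrocytes (0.3% parasitemia, 2.5% hematocrit final) with compound for 72 h at 37 C, 5% CO2. Parasite DNA detected by SYBR Green after saponin/triton lysis overnight; normalized to 0.29 uM artemisinin and DMSO.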

Assay [10] in a line: Identifying Small Molecule Inhibitors of Pancreatic Cancer Stem Cells (A2780, Spheroid) (AID 1259357).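 Note: potency is the fitted concentration of half-maximal effect; compound exposure lasted 48 h before the ATP luminescence read.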 To be noted: Potency: A2780 spheroid viability. A digest of the protocol:
(§2)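 Pre-formed 14-day tumor spheroids or adherent cells dosed and incubated 48 h, 37C, 5% CO2. Viability assessed by CellTiter-Glo.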

The nature of assay [11]: Identifying Small Molecule Inhibitors of Pancreatic Cancer Stem Cells (Panc1, Spheroid) (AID 1259359).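 Note: potency is the fitted concentration of half-maximal effect; compound exposure lasted 48 h before reading.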 The gist of the method:
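Cytotoxicity read by CellTiter-Glo luminescence after 48 h compound exposure at 37C; percent activity scaled between DMSO-treated cells and cell-free wells. Spheroid formats used cells pre-formed 14 days in stem cell media on hydrogel.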

A short description of assay [12]: Identifying Small Molecule Inhibitors of Pancreatic Cancer Stem Cells (SN12C, Spheroid) (AID 1259360). Note: potency is the fitted concentration of half-maximal effect. To be noted: Potency: SN12C spheroid viability. A digest of the protocol:
as §2

A short description of assay [13]: Identifying Small Molecule Inhibitors of Pancreatic Cancer Stem Cells (A278, Adherent) (AID 1259361). Note: nearly all actives have a fitted effect of over 35% in size. A digest of the protocol: (§3)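 Luminescent ATP readout (CellTiter-Glo) quantifies surviving cells after a 48 h drug incubation. Normalization uses DMSO wells as no inhibition and media-only wells as full inhibition; bortezomib served as positive control.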
A short description of assay [14]: Identifying Small Molecule Inhibitors of Pancreatic Cancer Stem Cells (Panc1, Adherent) (AID 1259362). Note: potency is the fitted concentration of half-maximal effect. To be noted: Potency: viability. A digest of the protocol: as §3

`C=C1C(=CC=C2CCC[C@@]3(C)[C@@H]2CC[C@H]3[C@H](C)CCCC(C)C)C[C@@H](O)C[C@@H]1O` yielded a parasite growth, % of DMSO control in assay [1] of 22.5%. Also, in [2], the parasite growth remaining, % of DMSO control (lower = more inhibition) is 65.2%. The same compound had a parasite growth, % of control (lower = inhibition) in assay [3] of 29.8%. In assay [4], this compound yielded a growth, % of control of 19.8%. Also, the Potency entry in [5] was “inactive”.
Take `CC(Oc1ccccc1)C(=O)N[C@@H]1C(=O)N2[C@@H]1SC(C)(C)[C@@H]2C(=O)O` (some centres undefined): the Potency result in assay [5] and in assay [6] was “inactive” in each case.
On to `COC(C(=O)C(O)C(C)O)C1Cc2cc3cc(OC4CC(OC5CC(O)C(O)C(C)O5)C(O)C(C)O4)c(C)c(O)c3c(O)c2C(=O)C1OC1CC(OC2CC(OC3CC(C)(O)C(O)C(C)O3)C(O)C(C)O2)C(O)C(C)O1` (centres undefined), for which the Potency entry in assay [5] and in [6] was “inactive” in each case.
For `CC[C@H]1OC(=O)C[C@@H](O)[C@H](C)[C@@H](O[C@@H]2O[C@H](C)[C@@H](O)[C@H](N(C)C)[C@H]2O)[C@@H](CCN2C[C@H](C)C[C@H](C)C2)C[C@@H](C)C(=O)/C=C/C(C)=C/[C@@H]1CO[C@@H]1O[C@H](C)[C@@H](O)[C@@H](OC)[C@H]1OC`, the Potency result in assay [5] and in [6] was “inactive” in each case.
As to `CCCCCCCCCCCC[n+]1ccc2ccccc2c1`, in [5], the Potency is 25.9 µM (active). Besides, in assay [6], the Potency entry was “inactive”.
Taken in the same sequence, the figures for `CCC(=O)OCC(=O)[C@@]1(OC(=O)CC)[C@H](C)C[C@H]2[C@H]3[C@H]([C@@H](O)C[C@@]21C)[C@@]1(C)C=CC(=O)C=C1C[C@H]3Cl` were “inactive” and “inactive”.
Taken in the same sequence, the figures for `CC1=CCC(C(C)(C)O)CC1` (centres undefined) were “inactive” and “inactive”.
With `CC[C@@H](C(=O)O)C1CC[C@H](C)C([C@@H](C)[C@H](O)[C@H](C)C(=O)[C@H](CC)C2O[C@]3(C=C[C@@H](O)[C@]4(CC[C@@](C)(C5CC[C@](O)(CC)[C@H](C)O5)O4)O3)[C@H](C)C[C@@H]2C)O1` (some centres undefined), the remaining parasite growth % (stronger effect = lower value) in [7] was -3.05%. The activity, percent of control in assay [8] was -0.726%. Besides, in assay [9], the remaining proliferation (% of control), lower = more inhibition is -1.24%. Also, the Potency in assay [10] is 0.0332 µM (active); in assay [11], 14.8 µM (active); in assay [12] it was 1.87 µM (active); in assay [14], 7.43 µM (active). Also, the IC50 (viability decrease) in assay [13] was 0.0743 µM (active).
`CC(=O)Oc1c(C)cc(OCC(O)CNC(C)C)c(C)c1C` (centres undefined): the Potency entry in [5] and in assay [6] was “inactive” throughout.
Take `CCCCC(=O)O[C@]1(C(=O)CO)[C@H](C)C[C@H]2[C@@H]3CCC4=CC(=O)C=C[C@]4(C)[C@@]3(F)[C@@H](O)C[C@@]21C`: the Potency entry in assay [5] and in [6] was “inactive” each time.
Take `Cc1c(C)c2c(c(C)c1O)CC[C@@](C)(CCC[C@H](C)CCC[C@H](C)CCCC(C)C)O2`: the Potency entry in assay [5] and in [6] was “inactive” in each case.
Consider `O=S(=O)(O)O`, for which the Potency entry in assay [5] and in [6] was “inactive” throughout.
With `CCCC(=O)Nc1ncnc2c1ncn2[C@@H]1O[C@@H]2COP(=O)(O)O[C@H]2[C@H]1OC(=O)CCC`, the Potency entry in assay [5] and in assay [6] was “inactive” each time.
For `CCCCC/C=C\C/C=C\CCCCCCCC(=O)O`, the Potency result in assay [5] and in [6] was “inactive” throughout.
Turning to `C=C1CC[C@@H]2[C@](C)(CO)[C@H](O)CC[C@@]2(C)[C@@H]1C/C=C1/C(=O)OC[C@H]1O`, the Potency result in [5] and in assay [6] was “inactive” throughout.
Consider `C[C@H](CCC(=O)O)[C@H]1CC[C@H]2[C@@H]3[C@H](O)C[C@@H]4C[C@H](O)CC[C@]4(C)[C@H]3CC[C@]12C`, for which the Potency entry in assay [5] and in [6] was “inactive” each time.
For the compound `CCOc1ccc2c(c1)C(C)=CC(C)(C)N2`, the Potency result in assay [5] and in [6] was “inactive” throughout.
For `CCCCCCCC/C=C\CCCCCCCC(=O)O`, the Potency entry in [5] and in assay [6] was “inactive” in each case.
Turning to `CO[C@H]1C=CO[C@@]2(C)Oc3c(C)c(O)c4c(O)c(c5c(nc6cc(C)ccn65)c4c3C2=O)NC(=O)/C(C)=C\C=C[C@H](C)[C@H](O)[C@@H](C)[C@@H](O)[C@@H](C)[C@H](OC(C)=O)[C@@H]1C`, the Potency entry in assay [5] and in assay [6] was “inactive” throughout.
In the case of `CCCCCCCC(=O)O`, the Potency entry in assay [5] and in assay [6] was “inactive” in each case.
`CCOC(=O)O[C@]1(C(=O)COC(=O)CC)CC[C@H]2[C@@H]3CCC4=CC(=O)C=C[C@]4(C)[C@H]3[C@@H](O)C[C@@]21C`: the Potency result in assay [5] and in [6] was “inactive” throughout.
As for `CC1(C)O[C@@H]2C[C@H]3[C@@H]4CCC5=CC(=O)C=C[C@]5(C)[C@H]4[C@@H](O)C[C@]3(C)[C@]2(C(=O)CO)O1`, the Potency result in assay [5] and in assay [6] was “inactive” in each case.
On to `CCCC(=O)O[C@]1(C(=O)COC(C)=O)CC[C@H]2[C@@H]3C[C@H](F)C4=CC(=O)C=C[C@]4(C)[C@@]3(F)[C@@H](O)C[C@@]21C`, for which the Potency entry in assay [5] and in assay [6] was “inactive” each time.
As to `NC(=O)Nc1cc(-c2ccc(CN3CCOCC3)c(F)c2)sc1C(=O)N[C@H]1CCCNC1`, the remaining parasite growth % (stronger effect = lower value) in assay [7] turned out to be 3.88%. The activity, percent of control in assay [8] was determined as 1.39%. In addition, the remaining proliferation (% of control), lower = more inhibition in assay [9] was 2.42%. Moreover, the Potency in assay [10] is 20.9 µM (active); in assay [11], 9.35 µM (active); in assay [12] it was 16.6 µM (active); in [14] it was 0.833 µM (active). The IC50 (viability decrease) in [13] is 0.526 µM (active).
Regarding `CO[C@H](C(=O)[C@@H](O)[C@@H](C)O)C1Cc2cc3cc(O[C@H]4C[C@@H](O[C@H]5C[C@@H](O)[C@H](O)[C@@H](C)O5)[C@@H](O)[C@@H](C)O4)c(C)c(O)c3c(O)c2C(=O)[C@H]1O[C@H]1C[C@@H](O[C@H]2C[C@@H](O[C@H]3C[C@](C)(O)[C@H](O)[C@@H](C)O3)[C@H](O)[C@@H](C)O2)[C@H](O)[C@@H](C)O1` (some centres undefined), the Potency result in [5] and in assay [6] was “inactive” throughout.
In the case of `O=C(O)c1cc(=O)c2c3nc4ccccc4oc-3cc(=O)c2[nH]1`, the Potency entry in assay [5] and in assay [6] was “inactive” in each case.
As for `O=C(O)CCC(=O)C(=O)O`, the Potency result in [5] and in assay [6] was “inactive” in each case.

Values taken from PubChem BioAssay (NCATS).
